Screening results as filed in PubChem.
APOBEC3G inh = inhibitors of human APOBEC3G DNA deaminase. recombinant A3G, ssDNA deamination FAM/TAMRA fluorescence. inhibition, % at 20 µM. 330,000 tested, 0.28% active;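 active means inhibition of at least 40% at 20 µM, with no more than 30% in the related APOBEC3A deaminase screen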;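 further: plate controls were DMSO wells with A3G for no effect and wells lacking A3G enzyme for full effect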
Target sequence (Q9HC16 whole entry, looked up): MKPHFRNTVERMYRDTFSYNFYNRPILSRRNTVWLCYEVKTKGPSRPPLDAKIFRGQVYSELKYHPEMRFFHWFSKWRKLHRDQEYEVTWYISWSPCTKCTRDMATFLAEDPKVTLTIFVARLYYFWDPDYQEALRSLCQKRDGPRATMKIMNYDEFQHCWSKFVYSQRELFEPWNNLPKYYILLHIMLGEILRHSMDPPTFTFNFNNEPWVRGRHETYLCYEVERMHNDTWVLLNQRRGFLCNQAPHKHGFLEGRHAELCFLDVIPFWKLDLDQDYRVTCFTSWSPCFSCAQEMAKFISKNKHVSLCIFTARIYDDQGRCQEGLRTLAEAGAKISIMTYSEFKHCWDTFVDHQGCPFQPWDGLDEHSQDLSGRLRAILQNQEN
esBAF inh = inhibitors of esBAF chromatin remodeling in mouse ES cells. reporter increase, % at 12.5 µM. 350,000 tested, 2% active. AID 602393. Bmi1-luciferase knock-in reporter, 24 h; 100% = twice the neutral-well signal; in the data active means activation above about 40%; inconclusive means no clear call, values can overlap the other calls;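 further: 0% = median of the plate's neutral control wells and 100% = double that signal; a rise in the Bmi1 reporter signal indicates esBAF inhibition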
A3A deaminase = inhibitors of human APOBEC3A DNA deaminase; P31941; recombinant A3A, FAM/TAMRA ssDNA deamination fluorescence; inhibition, % at 20 µM; 330,000 tested, 0.41% active; AID 493011;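 active means at least 40% inhibition at 20 µM here, with at most 30% in a related deaminase screen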;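 further: plate controls were A3A with DMSO for no effect and wells lacking A3A enzyme for full effect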
Target sequence (P31941 whole entry, looked up): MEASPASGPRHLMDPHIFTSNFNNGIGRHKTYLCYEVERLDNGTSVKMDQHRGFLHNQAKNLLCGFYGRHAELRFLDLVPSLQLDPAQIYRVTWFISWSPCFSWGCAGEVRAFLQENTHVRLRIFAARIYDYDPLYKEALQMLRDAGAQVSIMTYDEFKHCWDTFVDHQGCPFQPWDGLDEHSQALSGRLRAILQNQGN
MITF act = increases MITF-driven TRPM1 promoter luciferase signal; SK-MEL-5 TRPM1-promoter luciferase, 24 h; % of positive control, neutral wells = 0; activation, % at 12.5 µM; 300,000 tested, 0.75% active;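 active means mean activation of at least 80% with every replicate also reaching 80%; inconclusive means mean reaches 80% but some replicate falls short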;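 further: 0% = neutral control wells and 100% = parthenolide positive control wells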
PHOSPHO1 block = blocks human PHOSPHO1 phosphatase activity; recombinant PHOSPHO1, absorbance phosphatase assay; 290,000 tested, 1.1% active; Q8TCT1; inhibition, % at 13.3 µM; in the data active means inhibition above about 60%
Wnt act = activators of Wnt/beta-catenin signaling | Wnt/beta-catenin reporter cell assay, activator, plate reader | activation, % at 9.35 µM | 300,000 tested, 1.2% active | AID 743398; in the data active means activation above about 30%, passing the limit was not always enough; inconclusive means no clear call, values can overlap the other calls;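 further: 0% = neutral control wells and 100% = positive control wells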
Starred values were filed as active, the others as inactive; ? = inconclusive; . = not tested or not shown; ! = repeats disagree. Sampled rows, rich in hits. Any-hit rate of the full collection: about 3.6%.

SMILES	APOBEC3G inh	esBAF inh	A3A deaminase	MITF act	PHOSPHO1 block	Wnt act
CCC(C)C(=O)Nc1nc(C)c(-c2csc(Nc3cc(OC)ccc3OC)n2)s1 (stereo unspecified)	-6	-2	-1	-1	62*	-7
COc1ccc(Nc2nc(-c3c[nH]c4ccccc34)cs2)cc1	-7	.	0	26	-16	40*
O=c1[nH]c2ccccc2nc1CCc1ccccc1	1	.	4	78	36	31*
COc1ccccc1C(=O)Nc1nnc(SCC(=O)Nc2ccc3c(c2)oc2ccccc23)s1	-10	.	-6	54	3	49*
C[C@H](NC(=O)C1CC(=O)N(c2ccc3c(c2)OCO3)C1)C(=O)NC1CCCC1 (stereo partly specified)	1	-5	0	16	20	0
S=c1[nH]nc(Cc2sc(-c3ccccc3)nc2-c2ccccc2)o1	1	-2	2	-11	90*	-1
COc1ccc(OCCNC(=O)/C=C/c2ccccc2)cc1	-6	.	2	0	-26	0
CCn1cc(Br)c(C(=O)Nc2sc3c(c2C(N)=O)CCCC3)n1	-8	7	-4	23	30	.
CC(C)(O)[C@H]1Cc2cc3ccc(=O)oc3cc2O1	1	0	-3	98*	28	11
Cc1noc(C)c1NC(=O)Nc1ccc2c(c1)C(=O)N(C)[C@@H]1CC[C@@H](CC(=O)N(C)C)O[C@@H]1CO2	.	-2	.	.	.	.
CO[C@H]1CN(C)C(=O)c2cc(NC(=O)c3ccccc3)ccc2OC[C@H](C)N(C(C)=O)C[C@@H]1C	.	-2	.	.	.	.
COc1ccc(NC(=O)CSc2nnc(NC(=O)c3ccccc3C(=O)O)s2)cc1	.	5	.	-6	8	0
CCCS(=O)(=O)c1c(S(=O)(=O)CCC)c2ccc(C(N)=O)cn2c1C(=O)c1ccc(OC)cc1	0	.	-3	2	60*	-1
C[C@@H]1CCCCO[C@@H](CN(C)S(=O)(=O)c2cccs2)[C@H](C)CN([C@@H](C)CO)C(=O)c2cc(NC(=O)Nc3cccc4ccccc34)ccc2O1	.	2	.	.	.	.
CCc1cc(C(=O)c2ccc(OC)cc2)c(N)s1	-13	-2	-6	.	2	39*
C[C@H]1CCCCO[C@@H](CN(C)C(=O)CCCN(C)C)[C@@H](C)CN([C@@H](C)CO)C(=O)c2cc(NC(=O)Nc3ccc(F)cc3)ccc2O1	.	-7	.	.	.	.
CCN(CC)c1ccc(NC(=O)Nc2ccc(C(C)=O)cc2)cc1	-10	1	-4	.	85*	.
C/C=C/c1ccc([C@H]2[C@@H](CNC(=O)CC)N(Cc3ccccn3)[C@H]2CO)cc1	.	-1	.	.	.	.
CCc1nnc(NC(=O)CSc2nnc(COc3cccc(C)c3)o2)s1	0	.	2	-5	88*	-2
CC(C)(C)c1ccc(OCCCC(=O)N2CCOCC2)cc1	-6	66*	-3	44	52	14
C[C@@H]1CN([C@H](C)CO)C(=O)c2cc(C#Cc3ccccn3)cnc2O[C@@H]1CN(C)C(=O)c1ccccn1	.	-3	.	.	.	.
CO[C@@H]1CN(C)C(=O)c2ccc(NC(=O)Nc3cccc(F)c3)cc2OC[C@@H](C)N(C(=O)Nc2cccc(F)c2)C[C@H]1C	.	15	.	.	.	.
Cc1cccc(NC(=O)c2cccc([N+](=O)[O-])c2O)c1C	.	.	.	65	.	49*
CCOc1cc(/C=N/NC(=O)N/N=C/c2ccc(O)c(OCC)c2)ccc1O	-3	.	1	.	.	49*
COc1cccc(S(=O)(=O)N(C)C[C@@H]2Oc3cc(C#CCN(C)C)ccc3S(=O)(=O)N([C@@H](C)CO)C[C@H]2C)c1	.	3	.	.	.	.
SMILES	APOBEC3G inh	esBAF inh	A3A deaminase	MITF act	PHOSPHO1 block	Wnt act
Cc1ccccc1-c1cnc2c(c1)C(=O)N([C@@H](C)CO)C[C@@H](C)[C@@H](CN(C)Cc1cncnc1)O2	.	-3	.	.	.	.
COc1ccc(-c2cc(C(=O)NCc3cccs3)no2)cc1	-6	42*	1	92*	32	?
CCCC(=O)N1CCN(c2nc3ccc(CC)cc3s2)CC1	-5	24	-5	61	8	13
Cc1[nH]nc(N)c1N=Nc1ccc(Br)cc1	-10	.	-3	.	21	8
C[C@H](O)C#Cc1ccc([C@H]2[C@H](CO)N3CCCCN(C(=O)Nc4ccccc4)C[C@@H]23)cc1	.	16	.	.	.	.
CCc1ccc(NC(=O)c2n[nH]c(=O)c3ccccc23)cc1	-9	60*	-5	107*	27	29
CCCn1c(CNc2ccc(Br)cc2)nc2ccccc21	-3	48*	-2	19	2	6
CCC(C)c1ccc(NC(=O)C2CC3CCC2C3)cc1 (stereo unspecified)	-10	.	-2	.	.	26
COc1cccc(-c2noc(-c3ccc4c(c3)OCO4)n2)c1	-1	.	2	28	13	42*
C[C@@H]1CN([C@H](C)CO)C(=O)Cc2cc(NS(=O)(=O)c3cn(C)cn3)ccc2O[C@@H]1CN(C)S(=O)(=O)c1ccccc1	.	1	.	.	.	.
Cc1cc(C(=O)Nc2cccc3cccnc23)ccc1[N+](=O)[O-]	-4	49*	0	5	23	8
O=C(Nc1ccc2c(c1)OCO2)c1ccc2c(c1)OCO2	-2	.	-1	20	-7	.
O=C1CC(c2ccccc2)Sc2nc3ccccc3n21 (stereo unspecified)	-14	.	6	57	16	35*
O=C(N/N=C/c1c[nH]c2ccccc12)c1cccs1	1	.	2	.	39	43*
CCC(=O)N1C[C@@H](C)[C@@H](OC)CN(C)C(=O)c2cc(NC(=O)COC)ccc2OC[C@@H]1C	.	-2	.	.	.	.
O=C(Nc1ccc(-c2nc3cccnc3s2)cc1)c1ccc(Br)o1	1	32	6	.	-2	39*
C[C@H](CO)N1C[C@H](C)[C@@H](CN(C)Cc2ccccc2)Oc2ncc(C#Cc3ccccn3)cc2C1=O	.	-4	.	.	.	.
CCCN1CCN(CCCNC(=O)C2CCN(c3nnc(-n4c(C)ccc4C)s3)CC2)CC1	-6	-1	-4	12	65*	1
CCOC(=O)c1sc(NC(=O)c2sccc2C)cc1C	-7	5	2	.	-4	59*
COc1ccccc1S(=O)(=O)N[C@H]1CC[C@@H](CCNC(=O)C2CCOCC2)O[C@H]1CO	.	-4	.	.	.	.
O=C(C[C@@H]1C=C[C@@H](NC(=O)Nc2ccc(F)cc2)[C@@H](CO)O1)NCc1cccc(F)c1	.	0	.	.	.	.
COc1ccc(-n2nnnc2SCc2nc3ccccc3s2)cc1	2	71*	0	30	10	.
CCOC(=O)CSC1=C(C#N)C(c2ccc(C)cc2)C2=C(CCCC2=O)N1 (stereo unspecified)	-6	0	-16	1	92*	.
